Screens: PubChem BioAssay, National Center for Advancing Translational Sciences (NCATS)
TRb-SRC2 inh: TRbeta-SRC2 interaction inhibition; Potency, µM (top dose mostly 106 µM), hits mostly inhibitors; 280,000 tested, 0.065% active; P10828; TRbeta-SRC2 peptide binding, fluorescence polarization; receptor liganded with 1 µM T3; AID 1469; also: nearly all actives have a fitted effect of over 50% in size
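Binding of a 20-amino-acid Texas Red SRC2 peptide (20 nM) to TRb ligand-binding domain (0.6 uM) with agonist T3 at 1 uM was followed by fluorescence polarization after a 5 hr room-temperature incubation.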
a7 integrin act: integrin-mediated muscular dystrophy alleviation activation. Potency, µM (highest dose often 38.3 µM), usual class: activators. AID 624291. 350,000 tested, 0.064% active. alpha7betagal myoblasts, beta-gal FDG fluorescence, 48 h; also: nearly all actives have a fitted effect of over 60% in size
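alpha7betagal+/- myoblasts (passage 13, 250/well) treated 48 h at 37C with compounds at 1:260 dilution of DMSO stock. Lysed, then beta-galactosidase activity read as FDG fluorescence (ex 480/em 540) after 30 min, with pre-read for autofluorescence.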
ERG-DNA inh: blocks human ERG Ets domain binding to DNA; Potency, µM (highest dose often 76.9 µM), usual class: inhibitors; fluorescence polarization, His-ERG Ets domain / labelled DNA; 370,000 tested, 0.028% active; P11308; active = well fitted inhibition curve with a large enough effect in the polarisation, with a control signal flat; inconclusive = small, poorly fitted or top-dose-only effect, or effect the other way, or a change in a side signal; inactive = no such curve, though single readings can be large or run the other way; the % refers to the polarisation;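 also: polarization taken with two DNA probes labelled with fluorescein and Texas red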
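His-tagged ERG Ets domain (1 uM in the protein solution; 300mM KCl, 50mM Tris-HCl, 1mM EDTA, 1mM DTT, pH 7.5) received compound, then a probe mix of 5 nM fluorescein-DNA and 100nM Texas-615-DNA. Fluorescence polarization was read for both dyes.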
TexasRed fluor: counter-screen for TRb-SRC2 inhibitors: fluorescence interference. 280,000 tested, 0.29% active. TRb/SRC2 Texas Red total fluorescence interference. AID 1479. Potency, µM (doses to about 106 µM); active = well fitted curve in either direction with a large enough effect; inconclusive = small, poorly fitted or top-dose-only effect
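Human TRβ ligand-binding domain (0.6 uM) and Texas Red SRC2 peptide (20 nM) in Tris buffer with 1 uM T3 and 5% DMSO were incubated with pinned compound for 5 hr at ambient temperature. Total fluorescence was computed as S + 2P (555/632 nm).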
CBFb-RUNX1 inh: CBF-beta/RUNX1 interaction disruption; Q01196+Q13951; AlphaScreen CBFb-His/RUNX1-biotin binding, biochemical; Potency, µM (top dose mostly 59.8 µM), actives largely listed as inhibitors; 230,000 tested, under 10 active
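Interaction loss through any mechanism counts as activity. Pre-formed complex of His-CBF-beta and biotin-RUNX1 (30 nM apiece) is incubated with compound 15 min, then with 50 ng nickel and 50 ng streptavidin beads for 90 min before AlphaScreen detection.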
RGS12 GoLoco inh: RGS12 GoLoco-Gai1 interaction inhibition. Gai1:RGS12 GoLoco peptide FP, rhodamine, 10 min. P63096. 230,000 tested, 0.44% active. AID 880. Potency, µM (titrated, usually from 61.6 µM), most hits filed as inhibitors; active = well fitted inhibition curve with a large enough effect, not every such curve was filed as active; inactive = no such curve, though single readings can be large or run the other way; also: nearly all actives have a fitted effect of over 30% in size
Hits are given with their value; – = inactive; ? = inconclusive; · = not tested or not shown; ! = a repeat was not active; [ ] = another dose, or the depositor's remark. Shown are actives, neighbours in structure and some others; about 0.45% of the full set was active somewhere. Unless noted, calls follow the shape of the dose curve; as a rule, active = well fitted curve in the direction sought with a large enough effect; inconclusive = small, poorly fitted or top-dose-only effect, or another doubt; inactive = no such curve, though single readings can be large; an effect the other way counts as inactive or inconclusive.

SMILES	TRb-SRC2 inh	a7 integrin act	ERG-DNA inh	TexasRed fluor	CBFb-RUNX1 inh	RGS12 GoLoco inh
O=C(Nc1ccc2nc(-c3ccco3)c(-c3ccco3)nc2c1)N1CCCCCC1	–	–	–	22.4µM[quencher]	·	–
CCOC(=O)c1ccccc1NC(=O)N1CCOc2ccc(Cl)cc21	–	·	–	4.47µM[quencher]	·	·
Cc1ccc(CNc2ccc(O)cc2)cc1	28µM	–	–	–	–	18µM
Cc1c(Cl)cccc1Nc1ccccc1C(=O)O	–	·	–	–	–	28.2µM!
CC(C)CC(C)(O)C#CC(C)(O)CC(C)C (configuration not stated)	–	·	·	–	·	·
CCOC(=O)C1=CC(OC(CC)CC)C(NC(C)=O)C(N)C1 (configuration not stated)	–	·	·	–	–	31.6µM
Cc1ccc(C(OCC(C)(C)C[N+](C)(C)C)c2ccccc2)cc1 (configuration not stated)	–	–	–	–	–	8.9µM
COc1cccc(C(=O)NCC(=O)N2CCC3(CC2)NCCc2[nH]cnc23)c1	·	11µM	–	·	·	·
CSCC[C@@H]1NC(=O)[C@@H](NC(=O)[C@H](CCCNC(=N)N)NC(=O)[C@H](CC(C)C)NC(=O)[C@H](CCSC)NC(=O)[C@H](CC(=O)O)NC(=O)[C@H](Cc2ccccc2)NC(=O)[C@@H](N)CC(=O)O)CSSC[C@@H](C(=O)N[C@@H](Cc2c[nH]c3ccccc23)C(=O)N[C@@H](CCC(N)=O)C(=O)N[C@@H](Cc2ccc(O)cc2)C(=O)O)NC(=O)[C@@H]2CCCN2C(=O)[C@H](CCCNC(=N)N)NC(=O)[C@H](Cc2ccccc2)NC(=O)[C@H](C(C)C)NC(=O)[C@H](CCCNC(=N)N)NC(=O)CNC(=O)[C@H](CC(C)C)NC1=O	–	·	·	·	–	·
Cc1cc2ccccc2n1CCNC(=O)C(C)C	–	–	?	–	–	–
O=c1n(CCO)c(=O)n(CCO)c(=O)n1CCO	–	·	·	–	·	·
C[Si](C)(C)O[Si](C)(C)O[Si](C)(C)C	–	·	·	–	·	·
Cc1cccc(C)c1Nc1ncnc(N)c1[N+](=O)[O-]	–	–	–	–	–	–
CN(C)S(=O)(=O)c1ccc(C(=O)Nc2nc3ccccc3[nH]2)cc1	–	8.91µM	–	–	–	–
O=c1ccc2[n+]([O-])c3ccc(O)cc3oc-2c1	?	–	?	1.58µM[fluorescent]	·	10µM
CCCN(CCC)C1=CC(=[N+]2CCCC2)CC(C)(C)C1	–	–	–	–	–	7.94µM
CC(C)C(=O)SCCCCCCC(=O)Nc1nc(-c2ccccc2)cs1	–	·	·	–	–	·
CCOC(=O)c1c(-c2ccc(C)cc2)csc1NC(=O)c1cc(=O)c2ccc(C)cc2o1	–	·	–	35µM[quencher]	·	·
CCCCCCCn1ccc(=N)cc1	–	–	–	–	–	16µM
Cl[Si](Cl)(c1ccccc1)c1ccccc1	–	·	·	–	·	·
C=Cc1c(C)c2cc3[nH]c(cc4nc(cc5nc(cc1[nH]2)C(C)=C5CCC(=O)O)C(CCC(=O)O)=C4C)c(C)c3C=C	17.8µM	–	–	15.8µM[fluorescent]	?	12.6µM!
Cc1ccc2nc(-c3ccc(Cl)c(NC(=O)c4cccc([N+](=O)[O-])c4C)c3)oc2c1	–	·	–	15.8µM[quencher]	·	·
COC(=O)[C@H](CC(C)C)NC(=O)c1ccc(NC[C@@H](N)CS)cc1-c1cccc2ccccc12	–	·	·	–	–	·
CCc1ccccc1NC(=O)C1CCN(C(=O)N2CCOc3ccccc32)CC1	·	–	–	·	·	·
CC[C@@]1([C@@H]2O[C@@H]([C@H]3O[C@@](O)(CO)[C@H](C)C[C@@H]3C)C[C@@H]2C)CC[C@@H]([C@]2(C)CCC3(C[C@H](O)[C@@H](C)[C@@H]([C@@H](C)[C@@H](OC)[C@H](C)C(=O)O)O3)O2)O1 (some centres not stated)	–	·	·	–	–	·
SMILES	TRb-SRC2 inh	a7 integrin act	ERG-DNA inh	TexasRed fluor	CBFb-RUNX1 inh	RGS12 GoLoco inh
COc1cc(NC(=O)CN(C)S(=O)(=O)c2ccc3c(c2)CC(C)N3C(C)=O)cc(OC)c1OC (configuration not stated)	·	10µM	–	·	·	·
CCOC(=O)C1CCN(C(=O)Nc2ccc3nc(-c4ccco4)c(-c4ccco4)nc3c2)CC1	–	–	–	?	?	–
C=C1c2cccc(O)c2C(O)=C2C(=O)[C@]3(O)C(O)=C(C(N)=O)C(=O)C(N(C)C)C3C(O)C12 (some centres not stated)	–	·	·	39.8µM[quencher]	·	–
CCOc1ccc(CNC(=O)c2ccc3c(c2)sc2nc(-c4ccc(OC)cc4)cn23)cc1	–	·	–	40µM[quencher]	·	·
CCOc1ccc(-c2c(C)nn3c(C)c(C(=O)NCCc4ccc(Cl)cc4)cnc23)cc1OCC	–	·	–	–	·	·
C=CCN1C(=O)CS/C1=C(\C#N)S(=O)(=O)c1ccc(C)cc1	?	–	?	40µM[fluorescent]	–	–
O=C(O)CCNc1cc(N2CCN(C(=O)c3ccco3)CC2)c2noc3c2c1C(=O)c1ccccc1-3	·	?	–	·	·	·
Cc1ccc(C(=O)NC2=NC(c3ccc(C)cc3)CC(=O)N2)cc1 (configuration not stated)	–	·	–	251µM[quencher]	·	·
